Data published in PubChem BioAssay (Tox21).
Results filed as inconclusive are left out. The source made the active and inactive calls. Calls follow the shape of the dose curve; as a rule, active = well fitted activation curve with a large enough effect in the repeat runs; inconclusive = weak or mixed curves; inactive = flat fitted curve, though single readings scatter.

Molecular target: Nuclear receptor subfamily 1 group I member 2 (Homo sapiens) (UniProt O75469)
Assay: Human pregnane X receptor (PXR) activation by small molecules, qHTS assay (AID 1346985); also: nearly all actives have a fitted effect of over 40% in size
Details: DPX-2 HepG2 CYP3A4-luciferase, 24 h; series mostly up to 38.3 µM; activation: at the top concentration
Description: National Center for Advancing Translational Sciences [NCATS]
NIH Chemical Genomics Center [NCGC]
U.S. Environmental Protection Agency [EPA]
National Institutes of Environmental Health Sciences [NIEHS]
National Toxicology Program [NTP]
The Pregnane X receptor (PXR), a ligand activated nuclear receptor plays a critical role in the regulation of genes involved in drug metabolism and transporters. Activation of PXR may be involved in the unwanted adverse drug-drug interactions. […] Therefore, identification of compounds with the potential for PXR activation can be of importance in improving the efficacy of drugs with less toxicity and avoiding drug-drug interactions.
DPX-2 (Puracyp, Inc.) cell lines, used for screening against human PXR activation has HepG2 cells co-transfected with a PXR response element and a luciferase construct containing CYP3A4 promoter. Increase in luciferase activity can be used to identify the compounds that activate the PXR pathway.
DPX-2 cells were dispensed at 2,000 cells per well in 5uL of assay medium into white, solid-bottom 1536-well plates using a Multidrop Combi dispenser (Thermo Scientific). The assay plates were incubated at 37C for 5hr before transferring 23nL of test compounds dissolved in DMSO and positive control via Pintool station (Wako). The assay plates were incubated at 37C for 24hr. Then 5ul One-Glo assay reagent (Promega) was added to each plate by a Flying Reagent Dispenser (FRD, Aurora Discovery) and following 30 min incubation at room temperature, luciferase activity was quantified on a ViewLux plate reader (Perkin Elmer).
% is scaled to controls: 0 for no effect and ±100 for the full control effect; potency is read from the fitted curve at half-maximal effect.

Compound | Potency | activation
CCC(COC(=O)c1cc(OC)c(OC)c(OC)c1)(c1ccccc1)N(C)C (configuration not stated) | 25.1 µM (active) | –
O=C1NCN(c2ccccc2)C12CCN(CCCOc1ccc(F)cc1)CC2 | – | 11.5% (inactive)
ClC=C(Cl)Cl | – | -11.8% (inactive)
Cn1sc(Cl)cc1=O | – | 7.97% (inactive)
O=C1c2ccccc2C(=O)C1C(=O)C(c1ccccc1)c1ccccc1 | – | 21.3% (inactive)
O=C1CN=C(c2ccccc2)c2cc(Cl)ccc2N1CC1CC1 | 2 µM (active) | –
O=[N+]([O-])c1ccc(F)c([N+](=O)[O-])c1 | – | -2.37% (inactive)
C#CCOC(C(=O)OCCN(C)C)(c1ccccc1)c1ccccc1 | – | 9.24% (inactive)
CCOP(=O)(OCC)O/C(=C/Cl)c1ccc(Cl)cc1Cl | 3.98 µM (active) | –
O=[N+]([O-])C(Br)(CO)CO | – | 3.61% (inactive)
COCC(C)N(C(=O)CCl)c1c(C)csc1C (configuration not stated) | – | 8.39% (inactive)
Clc1ccc(C(OCCN2CCCCC2)c2ccccc2)cc1 (configuration not stated) | – | 24.5% [at 17.1 µM] (inactive)
CCCCCCCCCC(=O)O[C@H]1CC[C@H]2[C@@H]3CCC4=CC(=O)CC[C@@H]4[C@H]3CC[C@]12C | – | -2.4% (inactive)
CC(=O)NC1CCSC1=O (configuration not stated) | – | -2.52% (inactive)
CC(O)(CS(=O)(=O)c1ccc(F)cc1)C(=O)Nc1ccc(C#N)c(C(F)(F)F)c1 (configuration not stated) | – | 21.6% (inactive)
CN1C(=O)NC(=O)C(C)(C2=CCCCC2)C1=O (configuration not stated) | inactive | –
CC(=O)[C@H]1CC[C@H]2[C@@H]3CC[C@H]4C[C@](C)(O)CC[C@]4(C)[C@H]3CC[C@]12C | – | -3.13% (inactive)
